Measured values from PubChem BioAssay (NCI).
The panel holds about 83,000 compounds, 20% with a hit somewhere; the sample as a whole holds those more often.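 Plates (96-well) were seeded with cells, treated with compound at one concentration, and incubated for 48 hours before percent growth was determined.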 Unmarked numbers belong to inactive results. Calls of active or inactive are those of the source. The calls were made as follows: active = growth percent below 10; inactive = the rest.

The compounds below were run on SK-MEL-2 melanoma (assay: NCI-60 one-dose screen, 48 h (100 = growth as untreated, 0 = no growth, -100 = all killed)). Settings: 10 µM unless noted.
`COc1cc2c3c(c4c5ccccc5[nH]c4c2c(OC)c1OC)C(=O)N(O)C3=O` gave a growth of 85.6%.
With `Cc1cc2nc3c4cc(O)ccc4n(CCN(C)C)c3nc2cc1C` the growth was -42.9% (active).
`Cc1csc(Nc2nc(-c3ccc(Cl)cc3)nc(C(Cl)(Cl)Cl)n2)n1` was tested, and the growth was 112%.
`Cc1cc(C)nc(NC(N)=NCCc2ccccc2)n1` showed a growth of 38.4%.
`COc1cc(-c2c(C#N)c(-c3cccs3)nc3c2c(-c2ccccc2)nn3-c2ccccc2)ccc1O` gave a growth of 81%.
With `CN1CCN(c2ccc3nc(-c4[nH]ncc4Nc4ncnc5c4OCCCN5)[nH]c3c2)CC1` the growth was -56.1% (active).
In the case of `COC(=O)[C@]12CC[C@@H](C)[C@H](C)[C@@H]1C1=CC[C@@H]3[C@@]4(C)C[C@@H](O)[C@H](O)[C@@](C)(CO)C4=CC[C@@]3(C)[C@]1(C)CC2`, the growth is reported as -36.9% (active).
For `O=C(NO)c1ccc(Cn2c(=O)n(-c3ccccc3)c(=O)c3ccccc32)cc1`, the growth was 5.92% (active).
`COC(=O)[C@]12CC[C@@H](C)[C@H](C)[C@@H]1C1=CC(=O)[C@@H]3[C@@]4(C)C[C@@H](O)[C@H](O)[C@@]5(C)COC(=C45)C[C@@]3(C)[C@]1(C)CC2` was tested, and the growth was 33.6%.
`Cn1cc(-c2csc(-c3cn(CCN)c4ccc(F)cc34)n2)c2cccnc21` was tested, and the growth was 93.3%.
In the case of `CN(C)CCCCC(C(=O)CBr)(c1ccccc1)c1ccccc1`, the growth is reported as 53.8%.
For `CC/C=C\C[C@H]1CC=C2C(=O)C=C[C@@H]2CC=CCCCC(=O)O[C@@H](CCCCC)CC=C2C(=O)C=C[C@@H]2CC=CCCCC(=O)O[C@@H](CCCCC)CC=C2C(=O)C=C[C@@H]2CC=CCCCC(=O)O[C@@H](CCCCC)CC=C2C(=O)C=C[C@@H]2CC=CCCCC(=O)O1`, the growth was -5.92% [7.9 µM] (active).
For `Clc1ccc2c(NCCNc3nc(-c4ccccc4)cc(-c4ccccc4)n3)ccnc2c1`, the growth was -10.9% (active).
`Cc1ccc(N(CC(=O)Nc2ccc(S(=O)(=O)N3CCC(N4CCCC4)CC3)cc2)S(=O)(=O)c2ccc(Cl)cc2)cc1` showed a growth of 91.9%.
With `Oc1ccc(Nc2ccccc2)cc1` the growth was 125%.
`CCCCCCCCNc1cccc2c1C(=O)c1ccccc1C2=O` gave a growth of 108%.
Work on `Cc1cc(N(CCCNc2ccnc3cc(Cl)ccc23)Cc2ccco2)nc(N2CCN(C)CC2)n1` yielded a growth of 70.7%.
`C=C1C(=O)O[C@H]2[C@H]1CC/C(Cn1cc(-c3ccc(OC)cc3)nn1)=C\CC[C@@]1(C)O[C@@H]21` showed a growth of 61.9%.
In the case of `O=c1[nH]c2c3ccncc3cc(-c3cccc(Cl)c3)c2c2cnccc12`, the growth is reported as 64.1%.
In the case of `O=C1CNCCN1`, the growth is reported as 106%.
Work on `COc1ccc(/C=C/C(=O)NCC(C)O)cc1` (stereo unspecified) yielded a growth of 93.3%.
Compound `O=C1Nc2ccccc2/C1=C/c1cn(CCCn2c3ccccc3c(=O)c3ccccc32)c2ccccc12` has a growth of 84.4%.
`Cn1cc(-c2csc(-c3c[nH]c4ccc(F)cc34)n2)c2cccnc21` showed a growth of 41.2%.
`Cc1cc(Cl)nc(N(CCCNc2ccnc3cc(Cl)ccc23)Cc2ccco2)n1` showed a growth of 39.4%.
Compound `COc1cc(/C=C/c2cc(/C=C/c3ccc(O)c(OC)c3)n(-c3ccc(Cl)cc3)c(=O)n2)ccc1O` has a growth of 92.6%.
Compound `CC1(c2ccccc2)OC1C(=O)O` (stereo unspecified) has a growth of 107%.
`COc1cc(/C=C2\C(=O)N(CC(O)COc3cc(O)c4c(=O)cc(-c5ccccc5)oc4c3)c3ccccc32)cc(OC)c1O` (stereo unspecified) was tested, and the growth was 82.2%.
`Oc1cccc2oc(=S)[nH]c12` gave a growth of 109%.
Work on `COc1ccc2c(c1)c(-c1nc(-c3c[nH]c4ncccc34)cs1)cn2CCN` yielded a growth of 75.2%.
In the case of `C=C(C)[C@@H]1CC[C@]2(C(=O)N3CCCNCC3)CC[C@]3(C)[C@H](CC[C@@H]4[C@@]5(C)CCC(=O)C(C)(C)[C@@H]5CC[C@]43C)[C@@H]12`, the growth is reported as 118%.
`Cc1ccc(NC2CC(=O)N(c3c(C)cc(C)cc3C)C2=O)c(C)c1` (stereo unspecified) was tested, and the growth was 112%.
In the case of `CC1c2ccccc2N(S(=O)(=O)c2ccccc2)C1C` (stereo unspecified), the growth is reported as 76.5%.
For `Nc1ccc(Cl)cn1`, the growth was 107%.
`CCc1nnc(NC(=O)c2ccoc2COc2ccccc2)s1` was tested, and the growth was 54.3%.
With `Nc1c2c(nc3ccc(Br)cc13)CC(c1ccccc1)CC2=O` (stereo unspecified) the growth was 59.2%.
In the case of `CC(C)(C)n1cc(-c2ccnc(NCCCNS(=O)(=O)c3ccc(Cl)cc3)c2)c(-c2cccc(F)c2)n1`, the growth is reported as 88.4%.
